# Screening results (PubChem BioAssay)
# Shiga toxin inh = Shiga toxin inhibition; inhibition, % at 38.7 µM; Vero cells, Shiga toxin protein synthesis inhibition reporter; 290,000 compounds, 9.2% hits; AID 2315; in the data active = inhibition mostly above about 28%, no sharp cut-off; inactive = mostly below about 43%
# MARV entry inh = inhibitors of Marburg virus binding or cell entry; Marburg virus pseudotyped entry inhibition, cell reporter; Potency, µM (series often up to 37.8 µM), usual class: inhibitors; 300,000 compounds, 1.8% hits; calls by dose curve; tested in HEK293 cells
# LASV entry inh = blocks Lassa virus binding to or entry into cells. Lassa virus pseudotype entry inhibition, cell reporter. Potency, µM (top dose mostly 37.9 µM), most hits filed as inhibitors. 300,000 compounds, 1.2% hits; calls by dose curve; tested in HEK293 cells; note: nearly all actives have a fitted effect of over 50% in size
# FMDV inh = foot and mouth disease virus antiviral activity. FMDV antiviral cell-based qHTS. Potency, µM (highest dose often 57.9 µM), most hits filed as inhibitors. 410,000 compounds, 1.2% hits; calls by dose curve; tested in HEK293T cells; note: read-out not given here; nearly all actives have a fitted effect of over 45% in size
# HCV inh = HCV inhibition; AID 651820; 340,000 compounds, 3.4% hits; Potency, µM (series often up to 41.8 µM), actives largely listed as inhibitors; Huh7.5.1 HCVcc-Cre infection, luciferase reporter, 44 h; active = well fitted inhibition curve with a large enough effect; inconclusive = small, poorly fitted or top-dose-only effect, or another doubt; inactive = no such curve, though single readings can be large or run the other way
#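 Infectious HCVcc-Cre (~0.5 moi) was added to cells just after compound, with cells seeded 4 h earlier at 1,000 per well. Luciferase activity after 44 h culture reported infection; substrate was incubated 15 min at room temperature before reading.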
# CHX counter = affects cycloheximide protein synthesis inhibition readout, counter-screen; AID 2314; max response, %; 300,000 compounds, 12% hits; cell reporter, cycloheximide protein synthesis inhibition counterscreen; in the data active = max response mostly above about 13%, no sharp cut-off; inactive = mostly below about 14%; note: read at 38.3 µM for the half of the compounds with a filed dose
# Hits are given with their value; n = inactive; u = inconclusive; x = no result given; + = active, no number; ! = repeats disagree. An excerpt weighted towards active compounds, which were near 13% of everything screened.
SMILES,Shiga toxin inh,MARV entry inh,LASV entry inh,FMDV inh,HCV inh,CHX counter
COc1ccc2c(c1)c(=O)cc(-c1ccccc1)n2C,49.4,n,u,n,n,21.9
Cc1cc(Nc2sc(C(=O)c3ccc(F)cc3)c(N)c2C(=O)Nc2ccc(F)cc2)ccc1Cl,x,x,u,10µM,x,x
CC(C)NC(=O)/C(C#N)=C/c1cccc(NC(=O)c2ccccc2Cl)c1,n,u,n,14µM,n,n
O=C(Cc1ccc([N+](=O)[O-])cc1)NCc1cccnc1,n,n,n,n,n,n
CCC1CCc2sc(C(=O)N3CCCN(C)CC3)cc2C1 (stereo unspecified),n,u,n,n,n,23
COC(=O)[C@@H]1[C@@H](c2ccccc2)[C@H]2C(=O)c3c(OC)cc(OC)cc3O[C@@]12c1ccc(OC)cc1,x,n,x,x,x,x
Cc1ccc(C2=Nc3ccc(Br)cc3C(c3ccncc3)=NN2)cc1,n,u,n,n,n,28.4
C(/C=C/c1ccco1)=N/N1CCN(c2ccccc2)CC1,106,n,u,n,n,34
COC(=O)C(C)Oc1cc(C)cc2oc(=O)c3c(c12)CCCC3 (stereo unspecified),n,n,n,n,u,n
CC(=O)c1cn(CC(=O)Nc2ccccc2C)c2ccccc12,n,u,n,u,u,n
O=C(Nc1ccccc1)N1CCc2ccccc2C1,+,n,u,n,n,60
Cc1ccc(Nc2sc(C(=O)c3ccc(F)cc3)c(N)c2S(=O)(=O)c2ccc(C)cc2)cc1,x,x,1.12µM,n,x,x
CC1=C(C(=O)Nc2cccnc2)C(c2ccc(C)cc2)n2nc(SCc3ccccc3F)nc2N1 (stereo unspecified),x,n,u,n,x,x
O=C(CSc1cccc[n+]1[O-])c1cc(Cl)ccc1Cl,78,n,n,n,u,28
Cc1ccc2c(c1)C(c1ccncc1)=NNC(c1ccccc1)=N2,103.4,n,n,n,n,50.1
Cc1ccc(-n2nnnc2SCC(=O)N2CCc3ccccc3C2)c(C)c1,n,n,n,n,13µM,n
CCOC(=O)c1cnc2c(OC)cccc2c1NCc1cccnc1,n,x,x,u,n,n
C/C(=N/NC(=O)c1ccco1)c1ccc(Br)s1,35.2,x,x,n,n,25.9
CCOC(=O)c1cnc2ccc(OC)cc2c1NCCc1ccc(OC)c(OC)c1,n,u,u,18µM!,5µM,n
Brc1ccc(C2=Nc3ccccc3C(c3ccncc3)=NN2)cc1,n,n,n,n,u,n
Cc1ccc(NC(=O)N2CCc3ccccc3C2)cc1,58,u,n,n,x,48
COC1=C[C@@H](C)C2CC3OC(=O)C[C@H]4C(C)=C(OC)C(=O)C([C@@]2(C)C1=O)[C@@]34C (stereo partly specified),x,x,x,n,x,x
COC(=O)CN(c1c(C)cccc1C)S(C)(=O)=O,n,n,u,n,n,n
CC(=O)c1c(C)n(C2CCCCC2)c2ccc(O)cc12,n,n,n,n,10µM,n
Cc1ccc(C2=Nc3cccnc3C(c3ccccc3)=NN2)cc1,79.2,u,u,n,n,49.0
SMILES,Shiga toxin inh,MARV entry inh,LASV entry inh,FMDV inh,HCV inh,CHX counter
Fc1ccc2c(c1)C(c1ccncc1)=NNC(c1ccc(Br)cc1)=N2,n,n,n,n,n,n
COc1ccc([C@@]23Oc4cc(OC)cc(OC)c4[C@]2(O)[C@H](O)[C@H](C(=O)N(C)C)[C@H]3c2ccccc2)cc1,x,0.11µM,u,u,x,x
CC(=O)Nc1nnc(SCC(=O)c2ccc3c(c2)Cc2ccccc2-3)s1,n,u,u,n,n,n
CC(/C=N/NC(=O)c1nn(C)c(C)c1Br)=C\c1ccccc1,117,n,u,n,n,63
COc1ccccc1NC(=O)c1c(Nc2ccccc2C)sc(C(=O)Nc2cccc(Cl)c2)c1N,n,u,u,7.94µM,12.6µM,n
CCOC(=O)CSc1snnc1-c1ccccc1,n,n,n,n,n,n
COc1ccc(COC(=O)C2CCN(S(=O)(=O)c3ccc(C)cc3)CC2)cc1,x,n,n,n,n,x
Clc1ccccc1CN1CCN(/N=C/C=C\c2ccco2)CC1,69,u,n,n,n,16
O=C(Cn1c(=O)[nH]c2ccsc2c1=O)NC1CCCCCC1,n,n,n,n,n,n
CCOC(=O)c1c[nH]c2c3c(ccc2c1=O)CCCC3,n,u,n,n,u,22.0
Cc1ccccc1NC(=O)N1CCC(NC(=O)C2CCCCC2)CC1,n,n,n,n,n,n
CC(C)C(C)NC(=O)CN1C(=O)NC(C)(c2ccc3ccccc3c2)C1=O (stereo unspecified),n,n,n,n,n,n
CC(/C=N/NC(=O)c1nnn(-c2nonc2N)c1C)=C\c1ccccc1,n,n,n,n,n,n
CC(/C=N/NC(=O)c1c(Br)cnn1C)=C\c1ccccc1,47,n,n,n,n,25
